Fewer than 10 of roughly 83,000 compounds were called active. The rule behind the calls is not given here. Not all results are given here. Results with a measured potency or affinity are listed apart.
What follows are compounds tested against Heat shock cognate 71 kDa protein (Homo sapiens) (UniProt P11142) (assay: small molecules displacing fluorescent ligand from Hsc70 – biochemical, fluorescence polarization, primary screen (AID 568)). Details: mP, at 20 µM, hits give high values.
Heat shock cognate 71 kDa protein (Homo sapiens), sequence (P11142 whole entry, looked up): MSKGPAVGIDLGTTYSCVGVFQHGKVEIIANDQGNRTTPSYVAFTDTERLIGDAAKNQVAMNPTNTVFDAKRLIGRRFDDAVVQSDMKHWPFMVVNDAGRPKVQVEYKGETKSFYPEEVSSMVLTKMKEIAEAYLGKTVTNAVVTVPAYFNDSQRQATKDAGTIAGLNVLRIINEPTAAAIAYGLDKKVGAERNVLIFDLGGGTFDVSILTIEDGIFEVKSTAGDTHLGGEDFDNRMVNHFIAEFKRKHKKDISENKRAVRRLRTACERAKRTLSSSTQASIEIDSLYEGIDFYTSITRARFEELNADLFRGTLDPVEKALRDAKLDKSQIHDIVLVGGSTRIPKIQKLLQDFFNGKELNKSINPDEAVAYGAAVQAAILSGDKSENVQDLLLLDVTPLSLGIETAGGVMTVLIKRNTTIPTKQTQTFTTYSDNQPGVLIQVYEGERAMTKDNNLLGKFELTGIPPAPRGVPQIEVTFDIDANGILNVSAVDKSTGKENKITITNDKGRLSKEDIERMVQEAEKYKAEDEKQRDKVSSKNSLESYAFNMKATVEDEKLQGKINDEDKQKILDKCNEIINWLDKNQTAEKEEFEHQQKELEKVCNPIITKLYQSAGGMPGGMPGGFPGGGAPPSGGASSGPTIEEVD
Heat shock cognate 71 kDa protein (Homo sapiens), sequence (P11142 whole entry, looked up): as above

displacement, inactive:
O=C(Nc1cccc(Cl)c1N1CCCC1)c1cc2ccccc2o1 -2.4%
CCOC(=O)C1=NN(c2ccccc2)C2(S1)SC(C(C)=O)=C(C)N2c1ccccc1 (stereo not drawn) 3.4%
Cc1noc(C)c1CSc1nnc2cc(C)c3ccccc3n12 -6.7%
Cc1ccc(C(=O)NCc2occc2C(=O)O)o1 2.4%
CCn1c2ccccc2c2nnc(SCC(=O)Nc3ncccn3)nc21 5.9%
COc1ccc(S(=O)(=O)NCC(=O)N(CC(=O)NCC2CCCO2)c2c(C)cccc2C)cc1 (stereo not drawn) -3.5%
O=C(Nc1ccncc1)c1cc(F)cc(F)c1 3.6%
c1ccc2sc(N3CCN(Cc4nnnn4CC4CCCO4)CC3)nc2c1 (stereo not drawn) 1.7%
Cn1c(SCc2ccc(F)cc2)nnc1-c1cccs1 -5%
CCOc1ccc(C(C#N)N2CCOCC2)cc1OC (stereo not drawn) -4.5%
CCCCN(C(=O)c1cc(OC)c(OC)c(OC)c1)C1=CC2CCC(C1)N2C (stereo not drawn) -2.2%
Cc1nn(-c2ccccn2)c2nc(-c3cccs3)cc(C(=O)N3CCOCC3)c12 0.1%
Cn1c(SCC(=O)NCc2ccc3c(c2)OCO3)nnc1-c1cccs1 -4.3%
COc1ccc(-c2nc(C)c(C(C)=O)n2O)cc1 3.1%
COC(=O)c1ccc(OCC(=O)c2ccccc2OC)cc1 2.4%
CCOC(=O)c1ccc2nc(NC(=O)c3cccs3)sc2c1 -11.3%
O=C(c1cccc(S(=O)(=O)N2CCCCC2)c1)N1CCN(S(=O)(=O)c2ccc(F)cc2)CC1 7.4%
N#Cc1ccccc1NC(=O)CSc1nnc(-c2ccccc2O)n1-c1ccccc1 -3.5%
CCN(CC)S(=O)(=O)c1cccc(C(=O)Nc2cccnc2)c1 4.9%
CCOC(=O)c1cccc(N2C(=O)C3C(C(=O)NC4CC4)C4(C)C=CC3(O4)C2C(=O)NC(C)(C)C)c1 (stereo not drawn) 0.8%
COc1ccc(NC(=O)CSc2nc3ccccc3c(=O)n2CCNC(C)=O)cc1 1%
CC(C)c1ccc(-c2nnn(Cc3nc4ccccc4s3)n2)cc1 7.9%
CC1=C(C(=O)N2CCOCC2)C(c2cccs2)NC(=O)N1 (stereo not drawn) 1.5%
Cc1c(NC2=NC(C)(C)Cc3ccccc32)c(=O)n(-c2ccccc2)n1C -0.6%
CCc1ccccc1NC(=O)N[C@@H](C)C(=O)O 4.3%
CCCCNC(=S)NNC(=O)c1ccco1 4%
CC1=C(C(=O)OC(C)C)C(c2c[nH]c3ccccc23)n2ncnc2N1 (stereo not drawn) 4.3%
CNS(=O)(=O)c1cccc2cccnc12 5.1%
Cc1ccc(C)c(-n2c(SCC(=O)NCC3CCCO3)nnc2-c2ccoc2C)c1 (stereo not drawn) -2.3%
O=C1C2C3C=CC(C3)C2C(=O)N1c1ccc2ccccc2n1 (stereo not drawn) 6.3%
CCOC(=O)c1c(NC(=O)CSc2nnc(-c3cccnc3)o2)sc2c1CCC2 -5%
Cn1c(CNC(=O)c2cccs2)nnc1SCC(=O)Nc1ccc(Cl)cc1 1.1%
COc1ccc(Br)cc1CNC(=O)CCc1nc(-c2ccccc2F)no1 0%
COC(=O)c1[nH]nc2c1C(=O)N(C1CCCCC1)C2=O 2.9%
CCCC1CCC(C2=N/C(=C\c3ccc(OC)c(OC)c3)C(=O)O2)CC1 (stereo not drawn) -5%
Cn1c(CCN2CCN(c3ccccc3)CC2)nc2cc(NC(=O)c3ccco3)ccc21 0.4%
O=C(COC(=O)c1cccnc1)c1ccc(Cl)c(Cl)c1 -1.2%
CCn1c(COc2ccccc2C)nnc1SCC(=O)CC(=O)Nc1ccccc1 2.2%
CN(Cc1ccccc1)C(=O)c1ccc2c(c1)OCCO2 0.2%
Cn1cc(S(=O)(=O)CC(=O)Nc2ccc3c(c2)OCCO3)c2ccccc21 7.1%
NC(=O)c1ccccc1N/C=C/C(=O)c1ccco1 5.3%
CCN1CCN(CCCNC(=O)C2CCCN(c3nnc(-n4cccc4)s3)C2)CC1 (stereo not drawn) 7%
Cc1ccc2oc(=O)c3cnn(CC(=O)NCCN4CCOCC4)c3c2c1 2.8%
Cc1c(C(=O)O)oc2ccc(S(=O)(=O)NCc3ccccc3)cc12 -0.1%
COc1ccc(C(c2nnnn2Cc2cccs2)N2CCN(c3ccccc3F)CC2)cc1 (stereo not drawn) -2.2%
CC(=O)NCCn1c(SCC(=O)NCCC2=CCCCC2)nc2ccccc2c1=O -4.3%
Cc1cc(C)cc(N(C(=O)c2ccc3c(c2)OCO3)C2C=CS(=O)(=O)C2)c1 (stereo not drawn) -3.3%
CCN(CC)S(=O)(=O)c1ccc(-c2nnc(SCc3nnc(-c4ccc(C)cc4)o3)n2CC)cc1 -2.9%
CC(C)(C)C(=O)CNS(=O)(=O)c1ccc(S(=O)(=O)NC2CCCC2)cc1 2.7%
Cc1ccc(OC(C)C)c(CN(CCO)CCO)c1 -3.1%
COc1ccc(S(=O)(=O)N2CCSC2c2ccc(N)cc2)cc1 (stereo not drawn) 2.5%
CSc1nn(CCc2ccncc2)c(=S)s1 -0.7%
COc1cc(NC(=O)c2cc(C)on2)cc(OC)c1OC 8%
N#C/C(=C\Nc1ccc2c(c1)OCCO2)c1nc2ccccc2[nH]1 -23.3%
CC(C)c1[nH]nc2c1C(Cc1ccccc1)C(C#N)=C(N)O2 (stereo not drawn) 5.2%
COc1ccccc1N1CCN(C(=O)c2c(-c3ccccc3Cl)noc2C)CC1 -6.4%
CC(=O)Nc1ccc(S(=O)(=O)Nc2cccc(N(C)S(C)(=O)=O)c2)cc1 -0.7%
CCOc1ccc(S(=O)(=O)Nc2ccccc2SC)cc1 -1.7%
NC(=O)c1ccsc1NC(=O)COc1ccccc1 9.1%
COC(=O)c1c(NS(C)(=O)=O)sc2c1CCCC2 3.6%
COc1ccc(NC(=O)CCn2nc(C)cc2C)cc1 -4.3%
O=C(CSc1nnc(Cn2c(=O)sc3ccccc32)n1CCc1ccccc1)N1CCCC1 1.9%
COc1ccc(S(=O)(=O)NCC2CCC(C(=O)N3CCC4(CC3)OCCO4)CC2)cc1 (stereo not drawn) -1.2%
CC1CCN(c2nc(-c3ccccc3)c(C#N)c(=O)[nH]2)CC1 -1.1%
C=CCn1c(O)c(C(CC)=Nc2ccccc2NC(=O)CC)c(=O)[nH]c1=O 0%
NC(=O)CSc1nnc(CCc2nc3ccccc3[nH]2)n1-c1ccccc1 -0.4%
COC(=O)c1ccc(Nc2nc(C)cc(=O)[nH]2)cc1 -5.8%
Cc1occc1C(=O)Nc1cc(C(C)(C)C)on1 -3.1%
CCn1c(=O)n(CC)c2cc(S(=O)(=O)Nc3ccccc3C)c(C)cc21 0.5%
CCOC(=O)N1CCN(C(=O)c2ccc(N3C(=O)c4ccccc4C3=O)cc2)CC1 -0.7%
O=C1OCC(Cn2c3ccccc3c3ccccc32)O1 (stereo not drawn) 4.8%
O=C(CN1C(=O)c2cccc3cccc1c23)N1CCN(Cc2ccc3c(c2)OCO3)CC1 -5.5%
CC(C)C(=O)Nc1cc(=O)[nH]c2ncnn12 -7.6%
CCN1C(=O)Cc2cc(S(=O)(=O)N3CCOCC3)ccc21 7%
N#Cc1cn(CC(=O)N2CCCC2)c2ccccc12 -2.4%
Clc1ccc(OCCn2cnc3ccccc32)c(Cl)c1 -4%
CCC(CC)C(=O)NCc1ccccc1Cl 0.3%
Cc1ccc(S(=O)(=O)/N=C2/C=C(C3C(=O)CC(C)(C)CC3=O)C(=O)c3ccccc32)cc1 4%
Cc1ccc(C(=O)COc2nc(C)cc(C)c2C#N)cc1 3.2%
Cc1cc(=O)n2nc(N3CCCC(C(=O)NCCCN4CCc5ccccc5C4)C3)sc2n1 (stereo not drawn) 3%
CC(C)OC(=O)C1CC=CCC1C(=O)Nc1ccc(Cl)cc1 (stereo not drawn) 0.4%
CCc1nnc(NC(=O)CSc2nnnn2C)s1 -1.1%
CC(C)CCNC(=O)c1ccc2c(c1)ncn2C1CCCCC1 0.7%
Oc1ccccc1CNCCCNCc1ccccc1O -1.3%
COc1ccccc1N1C(=O)CC(Sc2nc(C)cc(C)n2)C1=O (stereo not drawn) 0.9%
COC(=O)c1ccc(NC(=O)CCN2CCN(CCC(=O)Nc3ccc(C(=O)OC)cc3)CC2)cc1 2.6%
Cc1cc(C)c2c(N)c(S(=O)(=O)Cc3ccccc3)sc2n1 3.8%
O=C(O)CCN1C(=O)C2CCCCC2C1=O (stereo not drawn) -0.4%
Cc1ccc(OCC2Cn3c(nc4c3c(=O)n(C)c(=O)n4C)O2)cc1 (stereo not drawn) 1.1%
COc1ccc(OC)c(-n2nnnc2SCC(=O)O)c1 4.6%
CCC(=O)N(Cc1cc2ccccc2[nH]c1=O)C(C)C 7%
Cc1ccc2c(c1)NCC(C(=O)NCc1ccccc1)O2 (stereo not drawn) 1.6%
CCc1cccc(NS(=O)(=O)c2ccc3c(c2)oc(=O)n3C)c1 1.5%
CC1(c2ccc(OC(F)F)cc2)NC(=O)N(CC(=O)Nc2ccc3c(c2)OCO3)C1=O (stereo not drawn) -2.6%
Cc1cccc(C)c1NC(=O)NC1(C(=O)NCCCN2CCOCC2)CCCCC1 -2.5%
Cc1noc(C)c1COC(=O)CCCc1nc2ccccc2s1 0.6%
COc1ccc(C(=O)Nc2ccc3oc(-c4cccc(F)c4)nc3c2)cc1OC 2.4%
Cc1ccc(/C=N/NC(=O)CC2N=C(Cc3ccccc3)NNC2=O)cc1 (stereo not drawn) -1.6%

— PubChem BioAssay AID568 (Sanford-Burnham Center for Chemical Genomics, 2006)
